Here are results for 24 compounds from publication PMC4336329 (PLoS ONE, 2015).

Screen size: about 310,000 compounds; about 14,000 (4.5%) showed an effect of 50% or more. The effect is printed as a negative number. For the sample, strong results were picked, then their nearest neighbours and some compounds at random.
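Further: peak tail current of the secondary pulse compared with the same well before compound.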

The target of this test is human ether-à-go-go-related gene (hERG) potassium channel (human, UniProt Q12809). As to the kind of experiment: primary screen, population patch clamp on CHO cells stably expressing hERG; higher = less effect of the substance.
Sequence of human ether-à-go-go-related gene (hERG) potassium channel (Q12809 whole entry, looked up): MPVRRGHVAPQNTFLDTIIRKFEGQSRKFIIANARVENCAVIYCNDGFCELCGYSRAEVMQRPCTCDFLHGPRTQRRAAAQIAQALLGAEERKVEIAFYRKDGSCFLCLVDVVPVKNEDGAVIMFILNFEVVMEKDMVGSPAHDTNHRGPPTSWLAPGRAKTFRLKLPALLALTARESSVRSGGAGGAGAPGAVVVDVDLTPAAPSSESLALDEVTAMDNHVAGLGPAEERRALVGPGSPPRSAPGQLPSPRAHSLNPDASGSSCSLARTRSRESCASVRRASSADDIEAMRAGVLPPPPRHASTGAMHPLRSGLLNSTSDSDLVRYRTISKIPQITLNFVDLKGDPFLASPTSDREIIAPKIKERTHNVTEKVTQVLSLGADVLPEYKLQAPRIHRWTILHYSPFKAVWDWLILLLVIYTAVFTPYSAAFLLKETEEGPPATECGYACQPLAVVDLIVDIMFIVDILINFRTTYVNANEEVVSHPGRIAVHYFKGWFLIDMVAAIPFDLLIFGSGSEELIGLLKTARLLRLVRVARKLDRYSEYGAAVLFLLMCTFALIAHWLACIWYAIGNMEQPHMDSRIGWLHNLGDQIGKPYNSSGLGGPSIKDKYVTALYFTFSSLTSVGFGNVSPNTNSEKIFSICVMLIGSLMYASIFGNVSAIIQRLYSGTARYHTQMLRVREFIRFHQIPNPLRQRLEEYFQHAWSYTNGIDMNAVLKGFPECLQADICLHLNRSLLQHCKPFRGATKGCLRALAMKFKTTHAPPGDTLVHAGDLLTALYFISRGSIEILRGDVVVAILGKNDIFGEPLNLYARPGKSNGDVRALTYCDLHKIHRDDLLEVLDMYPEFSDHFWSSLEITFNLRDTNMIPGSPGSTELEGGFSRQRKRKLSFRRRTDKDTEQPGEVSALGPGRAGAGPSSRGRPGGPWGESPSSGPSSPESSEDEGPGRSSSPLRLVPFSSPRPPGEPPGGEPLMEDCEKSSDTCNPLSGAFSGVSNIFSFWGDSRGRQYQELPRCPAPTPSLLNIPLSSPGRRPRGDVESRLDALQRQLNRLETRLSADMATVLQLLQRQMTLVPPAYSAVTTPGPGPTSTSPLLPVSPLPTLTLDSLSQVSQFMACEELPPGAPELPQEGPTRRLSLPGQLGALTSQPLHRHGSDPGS
`COc1ccc(C2C(C#N)=C(N)OC3=C2C(=O)CC(C)(C)C3)cc1Cn1cc([N+](=O)[O-])cn1` (stereo not drawn): the “hERG current change (%, negative = inhibition) at 10uM” value is listed as -6.92%.

As to `CCOC(=O)c1cccc(N2C(N)=NC(N)=NC2(C)C)c1.Cl`, the “hERG current change (%, negative = inhibition) at 10uM” value is reported as -1.9%.

Regarding `COC(=O)C1=C(C(=O)OC)[C@@H]2N(C)c3ccc(OC)cc3[C@@]23C[C@@H](C(=O)OC)N(C(=O)CC(C)C)C3=N1`, the “hERG current change (%, negative = inhibition) at 10uM” value was -14.9%.

Turning to `CC(=O)c1ccc(OC(=O)Cc2cccc3ccccc23)cc1`, the “hERG current change (%, negative = inhibition) at 10uM” value worked out at 3.13%.

For `Cc1ccc(-c2nnc3sc(-c4ccncc4)nn23)cc1`, the “hERG current change (%, negative = inhibition) at 10uM” value is listed as -41.4%.

As to `CCOc1cccc(CN(CC)CC2CCCN(CCc3cccc(OC)c3)C2)c1O` (stereo not drawn), the “hERG current change (%, negative = inhibition) at 10uM” value is recorded as -66.7%.

`Cc1ccc2c(c1)Sc1ccccc1CC2=O`: the “hERG current change (%, negative = inhibition) at 10uM” value is recorded as -20.9%.

`O=C(Cn1nnc(-c2ccccc2Cl)n1)N/N=C/c1ccc(-c2cccc(Cl)c2)o1`: the “hERG current change (%, negative = inhibition) at 10uM” value was 2.26%.

`COc1ccccc1C(=O)N/C(=C\c1ccc(Br)cc1)C(=O)NCCCO`: the “hERG current change (%, negative = inhibition) at 10uM” value was -34.3%.

In the case of `CCOC(=O)c1c(NC(=O)CSc2nnc(-c3ccccc3)o2)sc(C(C)=O)c1C`, the “hERG current change (%, negative = inhibition) at 10uM” value is reported as 5.01%.

In the case of `Cc1cccc(NS(=O)(=O)c2cccc(C(=O)N3CCCC3)c2)c1`, the “hERG current change (%, negative = inhibition) at 10uM” value was 4.7%.

As for `Cc1ccc(NC(=O)c2nc(C)n(-c3ccc([N+](=O)[O-])cc3)n2)cc1`, the “hERG current change (%, negative = inhibition) at 10uM” value stood at -32.2%.

For `COc1ccc(OC)c(N2C(=O)NC(=O)/C(=C/c3ccc([N+](=O)[O-])s3)C2=O)c1`, the “hERG current change (%, negative = inhibition) at 10uM” value is on record as 12.9%.

`CCOC(=O)c1c(N/N=C/c2ccncc2)n[nH]c1C`: the “hERG current change (%, negative = inhibition) at 10uM” value is listed as -10.9%.

As for `Cc1ccc(NC(=O)COc2ccccc2C(=O)NCc2ccccc2)cc1`, the “hERG current change (%, negative = inhibition) at 10uM” value was -31.1%.

As for `COc1ccc([C@H]2CC(=O)C=C(/C=C/c3ccc(C(F)(F)F)cc3)C2)cc1`, the “hERG current change (%, negative = inhibition) at 10uM” value is -62.9%.

With `Cc1cc(NCCc2ccccc2F)n2ncnc2n1`, the “hERG current change (%, negative = inhibition) at 10uM” value is reported as -1.21%.

In the case of `CC(=O)Nc1ccc(NC(=O)c2cccc(S(=O)(=O)N(C)C3CCCCC3)c2)cc1`, the “hERG current change (%, negative = inhibition) at 10uM” value was 6.97%.

For `CC1CCN(CCCOc2ccc(Br)cc2Cl)CC1`, the “hERG current change (%, negative = inhibition) at 10uM” value is -72.8%.

`Cc1cc(OCC(=O)NCC(O)c2ccccc2)c2c3c(c(=O)oc2c1)CCC3` (stereo not drawn): the “hERG current change (%, negative = inhibition) at 10uM” value is reported as 16.1%.

Take `Cn1c(N2CCC(C(N)=O)CC2)nc2c1c(=O)n(Cc1ccc(Cl)cc1)c(=O)n2C`: the “hERG current change (%, negative = inhibition) at 10uM” value is given as -58.5%.

As for `Cc1c(C(=O)OCC(=O)NCc2ccco2)oc2ccccc12`, the “hERG current change (%, negative = inhibition) at 10uM” value worked out at 2.46%.

With `COc1ccc(CNC(=S)Nc2ccc(S(N)(=O)=O)cc2)cc1`, the “hERG current change (%, negative = inhibition) at 10uM” value came to 22.1%.

Turning to `COc1ccc(CN2CCN(C(=O)c3ccco3)CC2)cc1OC.O=C(O)C(=O)O`, the “hERG current change (%, negative = inhibition) at 10uM” value is 16.8%.
